# In PubChem BioAssay (NCI):
# The panel holds about 83,000 compounds, 20% with a hit somewhere; the sample as a whole holds those more often.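 48-hour exposure, single concentration, 96-well plates; percent growth endpoint where 0 means no net growth. Active: below 10.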 Calls of active or inactive are those of the source.
# Tested on: NCI/ADR-RES ovarian
# Assay: NCI-60 one-dose screen, 48 h (100 = growth as untreated, 0 = no growth, -100 = all killed)
# Settings: 10 µM unless noted
row,SMILES,growth
1,COc1ccc(C(=O)N2CCN(C(=O)c3cc(OC)c(OC)c(OC)c3)CC2)cc1OCCCCOc1cc2c(cc1OC)C(=O)N1CCC[C@H]1C=N2,110% (inactive)
2,Cn1c(-c2nonc2NC(=O)c2ccc(F)cc2)nc2ccccc21,106% (inactive)
3,O=C(NCCCN1CCN(CCCNC(=O)C2CCCCC2)CC1)C1CCCCC1,112% (inactive)
4,c1cc(-c2ccc3c(c2)OCO3)n2nccc2n1,107% (inactive)
5,O=C(CN1CCN(c2cc3c(cc2F)c(=O)c(C(=O)O)cn3C2CC2)CC1)Nc1ccc(C(=O)/C=C/c2ccc(Cl)cc2)cc1,111% (inactive)
6,CC(Cc1nnc(SCC(=O)Nc2ccc(I)cc2)n1N)c1ccccc1 (stereo not drawn),96% (inactive)
7,Cc1ccc2c(c1)C(C)Cc1c(ncnc1-n1cnc3ccccc31)N2C (stereo not drawn),17% (inactive)
8,CC1CCc2c(sc(NC(=O)CSc3nnc4ccccn34)c2C(N)=O)C1 (stereo not drawn),118% (inactive)
9,CC(=O)c1cc(C(=O)c2ccc3c(c2)Sc2ccccc2N3)c2cc(C)ccn12,12.1% (inactive)
10,CN(C)c1nc(N)c(N=O)c(N)n1,122% (inactive)
11,CC[C@H](C)[C@H]1NC(=O)[C@@H](N[C@](C)(O)[C@@H](N)CC(C)C)[C@@H](C)OC(=O)[C@H](Cc2ccc(OC)cc2)N(C)C(=O)[C@@H]2CCCN2C(=O)[C@H](CC(C)C)NC(=O)[C@@H](C)C(=O)[C@H](C(C)C)OC(=O)C[C@@H]1O,37.4% (inactive)
12,Cc1nc2scc(-c3ccccc3)n2c(=O)c1CCO,112% (inactive)
13,Cc1ccc(Cn2c(-c3nonc3N)nc3ccccc32)cc1,49.2% (inactive)
14,COc1cc(Cn2c(-c3nonc3N)nc3ccccc32)ccc1C,21.2% (inactive)
15,COc1ccc(/C=N/NC(=O)Cn2c(Cc3cccc4ccccc34)nc3ccccc32)cc1,93.6% (inactive)
16,Cc1ccc(Cn2c(-c3cccs3)nc3ccccc32)cc1,85.6% (inactive)
17,Cc1ccc(OCCn2c(C)nn(-c3ccc(Cl)cc3)c2=O)cc1,103% (inactive)
18,COc1ccc(-c2nc(-c3ccccc3)c(-c3ccccc3)n2C2CC2)cc1OC1CCCCC1,55.3% (inactive)
19,COc1cc(/C=C2\CCCC3=C2NC(C)=NC3c2cc(OC)c(OC)c(OC)c2)cc(OC)c1OC (stereo not drawn),14.5% (inactive)

row,SMILES,growth
1,CCN1C(=O)N[C@H]2[C@@H]3NC(=O)c4ccc(Cl)n4[C@@H]3C[C@]21O,76.4% (inactive)
2,CC(C(=O)n1cc(-c2ccccc2)c(-c2ccccc2)c1)c1ccccc1 (stereo not drawn),106% (inactive)
3,CC(Br)C(OC(=O)c1ccccc1Cl)c1cc2c(cc1Br)OCO2 (stereo not drawn),85.1% (inactive)
4,CCC(c1cccc(Br)c1)C(C(=O)O)c1ccc(OC)cc1 (stereo not drawn),103% (inactive)
5,COC(=O)CCCCN=Cc1c(O)c(O)c(C(C)C)c2cc(C)c(-c3c(C)cc4c(C(C)C)c(O)c(O)c(C=NCCCCC(=O)OC)c4c3O)c(O)c12,52.8% (inactive)
6,Cc1cc(C(=O)CSc2nc3ccccc3c(=O)[nH]2)c(C)n1C,103% (inactive)
7,Cn1cc(C=O)c2ccccc21,100% (inactive)
8,CC(=O)N1Cc2ccccc2C(C)Cc2cc(Cl)ccc21 (stereo not drawn),117% (inactive)
9,Cn1c(=O)c2c(nc3n2CCN(CCc2ccc(OCCN4CCOCC4)cc2)C3)n(C)c1=O,112% (inactive)
10,O=C(/C=C/c1ccccc1)n1c(-c2ccc(Cl)cc2)nc2ccccc21,10.8% (inactive)
11,COc1cc(C2CC(c3c(C)[n+]([O-])c4ccccc4[n+]3[O-])=NN2)cc(OC)c1OC (stereo not drawn),101% (inactive)
12,CCOC(=O)c1cc(/C(=N\O)c2cc(OC)c(OC)c(OC)c2)n2c(C)cccc12,29.3% (inactive)
13,COC(=O)CCCCCCN=Cc1c(O)c(O)c(C(C)C)c2cc(C)c(-c3c(C)cc4c(C(C)C)c(O)c(O)c(C=NCCCCCCC(=O)OC)c4c3O)c(O)c12,69.1% (inactive)
14,COc1ccc(/C(=N/O)c2cc(OC)c(OC)c(OC)c2)c(OC)c1N,31% (inactive)
15,COc1ccc(-n2c(C)cc(-c3ccccc3)c2C)cc1,40.2% (inactive)
16,N#CC1=C(N)OC2=C(C(=O)CCC2)C1c1ccco1 (stereo not drawn),103% (inactive)
17,C=CCc1cc(Cl)cc2c(OC(C)=O)c(C(C)=O)c(-c3ccccc3)nc12,119% (inactive)
18,COc1cc(/C=C/C(=O)c2ccc(NC(=O)CN3CCN(c4cc5c(cc4F)c(=O)c(C(=O)O)cn5C4CC4)CC3)cc2)cc(OC)c1OC,98.2% (inactive)
19,COc1ccc(/C(=N\O)c2cc(OC)c(OC)c(OC)c2)c(OC)c1N,18.2% (inactive)
